In ChEMBL document CHEMBL3988442, “University of Dundee, Small-Polar-MMV Screening Library” (2021):
For some of these results: Entries with a potency or affinity are not part of this list.

How the values were obtained:
Parameters in all cases: scale not given: direction of the effect not stated beside the values
[1] = biological target: Protein translocase subunit SecA (Escherichia coli (strain K12)) (UniProt P10408); experiment: Assay to Identify E. coli SecA ATPase Inhibitors; format: functional; conditions: 30 µM
[2] = biological target: T1, Ubiquitin-activating enzyme e1, putative (Leishmania donovani (strain BPK282A1)) (UniProt E9BSI1); experiment: Leishmania donovani Ubiquitin Activating Enzyme (LdE1); format: functional; conditions: 30 µM
T1 sequence (whole entry): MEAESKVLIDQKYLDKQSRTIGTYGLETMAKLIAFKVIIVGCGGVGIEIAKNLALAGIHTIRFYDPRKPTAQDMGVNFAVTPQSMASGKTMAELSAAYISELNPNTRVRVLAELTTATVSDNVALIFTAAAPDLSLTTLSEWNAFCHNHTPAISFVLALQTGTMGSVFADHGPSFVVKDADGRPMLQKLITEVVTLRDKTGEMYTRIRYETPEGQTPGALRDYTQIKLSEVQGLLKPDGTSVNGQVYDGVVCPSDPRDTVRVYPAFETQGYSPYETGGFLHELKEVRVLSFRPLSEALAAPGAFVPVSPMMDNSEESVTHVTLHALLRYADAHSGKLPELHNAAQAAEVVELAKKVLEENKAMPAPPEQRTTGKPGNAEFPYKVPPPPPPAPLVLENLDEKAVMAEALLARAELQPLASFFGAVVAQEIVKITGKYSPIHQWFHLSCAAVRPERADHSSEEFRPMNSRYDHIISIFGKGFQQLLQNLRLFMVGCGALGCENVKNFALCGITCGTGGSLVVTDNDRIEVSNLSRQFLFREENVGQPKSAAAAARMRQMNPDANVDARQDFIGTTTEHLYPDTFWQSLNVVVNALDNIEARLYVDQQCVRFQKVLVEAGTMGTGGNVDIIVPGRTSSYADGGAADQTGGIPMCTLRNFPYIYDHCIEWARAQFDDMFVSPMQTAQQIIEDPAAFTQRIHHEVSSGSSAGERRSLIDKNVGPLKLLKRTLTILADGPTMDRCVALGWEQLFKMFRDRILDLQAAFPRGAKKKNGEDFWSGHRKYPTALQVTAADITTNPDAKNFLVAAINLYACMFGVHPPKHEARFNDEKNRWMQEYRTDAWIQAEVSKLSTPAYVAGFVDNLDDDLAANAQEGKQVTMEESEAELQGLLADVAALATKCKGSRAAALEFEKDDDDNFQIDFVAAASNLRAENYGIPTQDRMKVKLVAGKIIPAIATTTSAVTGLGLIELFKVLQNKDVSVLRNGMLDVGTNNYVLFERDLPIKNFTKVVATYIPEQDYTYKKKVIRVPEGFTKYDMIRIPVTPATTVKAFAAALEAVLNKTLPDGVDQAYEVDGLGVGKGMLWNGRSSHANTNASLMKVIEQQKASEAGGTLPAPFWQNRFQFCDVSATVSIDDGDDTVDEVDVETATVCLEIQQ

[3] = biological target: AMP-activated protein kinase, AMPK (Homo sapiens) (UniProt P54646+O43741+P54619+Q9UGJ0+Q9Y478+Q13131+Q9UGI9); experiment: AMP-dependent Kinase enzyme assay. An in vitro enzyme assay that detects ADP turnover that is directly proportional to AMPK activity. This uses naive AMPK that is activated during the assay with MK-8722; format: functional; conditions: 30 µM
[4] = biological target: Sialic acid-binding Ig-like lectin 9 (Homo sapiens) (UniProt Q9Y336); experiment: Hs-Siglec9 ALPHAscreen SOP 20170721; conditions: 10 µM
[5] = system: Trypanosoma cruzi; experiment: Trypanosoma cruzi phosphomannomutase and mannose-1-phosphate guanylyltransferase assay; format: functional; conditions: 10 µM
[6] = biological target: T2, Arginase-2, mitochondrial (Homo sapiens) (UniProt P78540); experiment: in vitro enzyme assay to detect the production of urea directly proportional to the activity of Arginase II; format: functional; conditions: 33.3 µM; note: in the data most compounds retested in dose-response had high values
T2 sequence (whole entry): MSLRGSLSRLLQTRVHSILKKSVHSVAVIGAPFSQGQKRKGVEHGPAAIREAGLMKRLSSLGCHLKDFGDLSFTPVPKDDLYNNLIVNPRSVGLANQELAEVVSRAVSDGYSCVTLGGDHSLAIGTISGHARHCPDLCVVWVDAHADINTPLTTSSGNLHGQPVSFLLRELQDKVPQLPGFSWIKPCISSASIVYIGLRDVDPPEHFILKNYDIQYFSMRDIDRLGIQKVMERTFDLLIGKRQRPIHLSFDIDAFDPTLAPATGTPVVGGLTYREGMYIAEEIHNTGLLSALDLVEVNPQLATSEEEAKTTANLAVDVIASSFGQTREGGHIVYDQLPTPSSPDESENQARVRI

[7] = biological target: T3, Proteasome subunit beta (Trypanosoma cruzi) (UniProt O96673); experiment: Trypanosoma cruzi proteasome chymotrypsin-like activity (TcProtChymo) assay.; note: in the data most compounds retested in dose-response had high values; format: functional; conditions: 9.37 µM
T3 sequence (whole entry): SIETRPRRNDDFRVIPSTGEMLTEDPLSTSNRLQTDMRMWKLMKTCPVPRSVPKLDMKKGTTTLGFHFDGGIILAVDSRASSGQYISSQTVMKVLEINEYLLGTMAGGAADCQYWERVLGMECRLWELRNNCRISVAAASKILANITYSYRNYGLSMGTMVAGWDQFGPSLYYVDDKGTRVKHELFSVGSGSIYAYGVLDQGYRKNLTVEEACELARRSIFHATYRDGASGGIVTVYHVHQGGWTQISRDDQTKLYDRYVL

[8] = species on record: Homo sapiens; experiment: To identify inhibition of the IFN signalling (Jak-Stat) pathway via expression of an eGFP reporter gene under the control of an IFN-stimulated response element (ISRE) containing MxA promoter.; format: functional; conditions: 30 µM
[9] = biological target: T4, Tyrosyl-tRNA synthetase, putative (Trypanosoma cruzi (strain CL Brener)) (UniProt Q4DSP6); experiment: Trypanosoma cruzi tyrosyl tRNA synthetase (TcYRS) _High Tyrosine SOP; format: functional; conditions: 30 µM; note: in the data most compounds retested in dose-response had high values
T4 sequence (whole entry): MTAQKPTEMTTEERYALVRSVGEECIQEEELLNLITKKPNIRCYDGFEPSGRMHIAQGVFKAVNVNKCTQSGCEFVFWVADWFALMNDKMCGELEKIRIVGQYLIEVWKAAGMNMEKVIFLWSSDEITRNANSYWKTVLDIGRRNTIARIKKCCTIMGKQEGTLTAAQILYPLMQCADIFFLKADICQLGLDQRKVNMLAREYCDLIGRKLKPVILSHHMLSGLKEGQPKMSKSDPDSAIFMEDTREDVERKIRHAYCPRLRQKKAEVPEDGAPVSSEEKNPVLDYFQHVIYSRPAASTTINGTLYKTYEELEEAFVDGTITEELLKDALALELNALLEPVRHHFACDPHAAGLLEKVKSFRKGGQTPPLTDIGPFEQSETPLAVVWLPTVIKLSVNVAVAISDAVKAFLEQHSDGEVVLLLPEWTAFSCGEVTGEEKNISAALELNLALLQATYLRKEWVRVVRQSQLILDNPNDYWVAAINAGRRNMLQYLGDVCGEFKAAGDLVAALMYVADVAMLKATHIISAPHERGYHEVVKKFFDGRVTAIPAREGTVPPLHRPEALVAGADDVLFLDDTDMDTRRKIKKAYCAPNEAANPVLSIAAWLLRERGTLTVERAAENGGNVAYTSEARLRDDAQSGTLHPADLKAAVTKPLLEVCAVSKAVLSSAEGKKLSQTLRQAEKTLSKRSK

[10] = biological target: T4, Tyrosyl-tRNA synthetase, putative (Trypanosoma cruzi (strain CL Brener)); experiment: Trypanosoma cruzi tyrosyl tRNA synthetase (TcYRS) SOP; format: functional; conditions: 30 µM
[11] = biological target: Chromo domain-containing protein 1 (Saccharomyces cerevisiae (strain ATCC 204508 / S288c) (Baker's yeast)) (UniProt P32657); experiment: ScCHD-1 Enzyme Inhibition Assay; format: functional; conditions: 30 µM; note: in the data most compounds retested in dose-response had high values
Sequence of Chromo domain-containing protein 1 (Saccharomyces cerevisiae (strain ATCC 204508 / S288c) (Baker's yeast)) (P32657 whole entry, the tested form may be a part): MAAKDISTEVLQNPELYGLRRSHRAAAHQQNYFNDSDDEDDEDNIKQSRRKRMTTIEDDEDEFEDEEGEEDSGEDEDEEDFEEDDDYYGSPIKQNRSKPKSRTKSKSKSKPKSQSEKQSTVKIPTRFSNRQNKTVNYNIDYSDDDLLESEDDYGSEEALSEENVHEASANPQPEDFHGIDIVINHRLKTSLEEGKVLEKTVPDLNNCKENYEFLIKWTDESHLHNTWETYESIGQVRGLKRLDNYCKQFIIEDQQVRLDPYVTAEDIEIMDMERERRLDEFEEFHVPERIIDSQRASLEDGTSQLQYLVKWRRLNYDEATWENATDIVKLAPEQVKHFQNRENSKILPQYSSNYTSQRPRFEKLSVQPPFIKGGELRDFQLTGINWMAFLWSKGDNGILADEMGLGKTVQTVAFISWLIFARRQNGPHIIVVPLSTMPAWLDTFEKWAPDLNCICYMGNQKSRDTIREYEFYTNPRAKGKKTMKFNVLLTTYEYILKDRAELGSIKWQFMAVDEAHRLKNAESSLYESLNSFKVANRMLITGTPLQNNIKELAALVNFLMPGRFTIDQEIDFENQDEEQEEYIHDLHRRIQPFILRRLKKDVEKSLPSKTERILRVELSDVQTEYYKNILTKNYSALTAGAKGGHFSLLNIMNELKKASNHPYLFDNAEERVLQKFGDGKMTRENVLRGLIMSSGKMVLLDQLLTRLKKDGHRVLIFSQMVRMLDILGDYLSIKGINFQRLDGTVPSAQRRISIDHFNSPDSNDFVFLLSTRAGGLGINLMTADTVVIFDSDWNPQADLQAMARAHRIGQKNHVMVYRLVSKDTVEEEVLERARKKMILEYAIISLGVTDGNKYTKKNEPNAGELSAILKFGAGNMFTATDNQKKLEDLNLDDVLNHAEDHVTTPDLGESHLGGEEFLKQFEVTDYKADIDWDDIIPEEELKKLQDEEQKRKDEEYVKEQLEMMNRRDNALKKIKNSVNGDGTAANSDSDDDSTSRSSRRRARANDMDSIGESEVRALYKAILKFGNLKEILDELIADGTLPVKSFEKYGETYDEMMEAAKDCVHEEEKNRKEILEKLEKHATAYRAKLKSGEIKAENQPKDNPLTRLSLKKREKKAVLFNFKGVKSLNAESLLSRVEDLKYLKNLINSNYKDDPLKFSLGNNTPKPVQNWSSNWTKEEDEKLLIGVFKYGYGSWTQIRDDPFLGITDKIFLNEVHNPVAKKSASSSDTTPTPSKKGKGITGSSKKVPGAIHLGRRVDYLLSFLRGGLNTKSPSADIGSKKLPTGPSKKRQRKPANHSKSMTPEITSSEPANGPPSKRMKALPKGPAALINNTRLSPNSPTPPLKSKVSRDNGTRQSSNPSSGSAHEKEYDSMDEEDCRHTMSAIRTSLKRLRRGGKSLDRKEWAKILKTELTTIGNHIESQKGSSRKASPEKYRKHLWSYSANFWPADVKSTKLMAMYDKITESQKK

Sequence of Sialic acid-binding Ig-like lectin 9 (Homo sapiens) (Q9Y336 whole entry): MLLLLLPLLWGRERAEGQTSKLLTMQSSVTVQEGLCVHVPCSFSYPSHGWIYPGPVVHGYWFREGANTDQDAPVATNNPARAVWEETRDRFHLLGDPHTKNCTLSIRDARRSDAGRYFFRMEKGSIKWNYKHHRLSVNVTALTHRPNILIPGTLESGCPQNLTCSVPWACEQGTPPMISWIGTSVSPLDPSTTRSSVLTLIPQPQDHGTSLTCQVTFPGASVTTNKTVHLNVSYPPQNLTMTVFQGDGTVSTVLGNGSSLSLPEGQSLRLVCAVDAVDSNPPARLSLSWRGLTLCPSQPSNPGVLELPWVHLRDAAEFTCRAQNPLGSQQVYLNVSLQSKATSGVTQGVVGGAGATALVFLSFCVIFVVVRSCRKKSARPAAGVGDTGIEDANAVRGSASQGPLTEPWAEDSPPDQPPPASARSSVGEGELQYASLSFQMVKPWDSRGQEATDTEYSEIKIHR
Sequence of Protein translocase subunit SecA (Escherichia coli (strain K12)) (P10408 whole entry): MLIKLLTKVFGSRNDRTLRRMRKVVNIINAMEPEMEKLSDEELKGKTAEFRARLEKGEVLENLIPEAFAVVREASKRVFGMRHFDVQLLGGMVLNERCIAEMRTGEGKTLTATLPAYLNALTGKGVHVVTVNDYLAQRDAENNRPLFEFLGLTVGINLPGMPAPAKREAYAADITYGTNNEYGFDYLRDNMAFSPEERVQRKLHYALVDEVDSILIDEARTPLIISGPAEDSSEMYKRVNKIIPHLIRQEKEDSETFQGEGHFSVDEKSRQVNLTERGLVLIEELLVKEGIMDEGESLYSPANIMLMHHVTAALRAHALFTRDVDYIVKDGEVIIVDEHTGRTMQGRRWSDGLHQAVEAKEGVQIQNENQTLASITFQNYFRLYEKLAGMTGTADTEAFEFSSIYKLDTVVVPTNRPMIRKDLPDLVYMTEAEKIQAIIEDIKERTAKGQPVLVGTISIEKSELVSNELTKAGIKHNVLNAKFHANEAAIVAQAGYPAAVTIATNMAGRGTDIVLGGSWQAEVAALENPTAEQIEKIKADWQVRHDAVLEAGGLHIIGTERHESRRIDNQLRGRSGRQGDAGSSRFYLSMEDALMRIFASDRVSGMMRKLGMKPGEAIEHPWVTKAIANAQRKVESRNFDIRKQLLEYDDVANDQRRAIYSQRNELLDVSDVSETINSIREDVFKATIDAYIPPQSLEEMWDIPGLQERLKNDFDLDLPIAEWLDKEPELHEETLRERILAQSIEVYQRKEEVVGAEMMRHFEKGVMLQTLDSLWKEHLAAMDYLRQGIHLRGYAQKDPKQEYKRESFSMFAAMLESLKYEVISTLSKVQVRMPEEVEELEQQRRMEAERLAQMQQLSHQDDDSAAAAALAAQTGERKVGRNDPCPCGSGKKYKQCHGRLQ

Row | SMILES | Percent Effect [1] [%] | Percent Effect [2] [%] | Percent Effect [3] [%] | Percent Effect [4] [%] | Percent Effect [5] [%] | Percent Effect [6] [%] | Percent Effect [7] [%] | Percent Effect [8] [%] | Percent Effect [9] [%] | Percent Effect [10] [%] | Percent Effect [11] [%]
1 | CSc1ncccc1C(=O)NCc1ccc(CS(=O)(=O)NC(C)C)cc1 | -2.86 | 13.9 | 2.75 | -0.901 | -1.74 | 3.23 | 15.4 | 21.4 | 2.08 | 2.53 | -26.4
2 | CC(C)(C)N1CC(C(=O)N2CCN(CCn3cccc3)CC2)CC1=O (stereo unspecified) | -6.81 | 10.7 | -6.2 | 27.1 | 4.97 | 22.4 | 12 | 5.12 | 4.92 | 8.64 | -4.28
3 | Cc1nn(C)c(N(C)C)c1CNCc1cccnc1 | -5.22 | -2.7 | -6.42 | -9.25 | -5.38 | -1.74 | 12.4 | -10.3 | -4.3 | -6.17 | -0.598
4 | COCCC(=O)N1CCc2cc(Cl)cc(Cl)c2C1 | -3.86 | -44.2 | 0.226 | 19.2 | 1.87 | 0 | 14 | -16.1 | -3.23 | -1.24 | 126
5 | Cc1cc(-c2cnc(N3CCN(C)CC3)nc2-c2ccc(C)s2)on1 | -2.21 | -1.35 | 10.6 | 0.731 | -4.15 | 2.09 | 2.81 | -1.59 | 1.07 | 6.49 | -16.5
6 | CC(C)OCCN(Cc1cccc(O)c1)C1CCC(O)CC1 (stereo unspecified) | -4.61 | 0 | -1.14 | -7.69 | -5.96 | 0.744 | 4.89 | -1.68 | 0 | -1.24 | -0.807
7 | Cn1cnc2c1CCN(Cc1nc(-c3ccsc3)no1)C2 | -6.98 | 18.9 | -7.09 | 15.8 | 10.7 | -3.14 | 5.57 | 2.25 | 7.92 | 25.6 | -9.67
8 | CCC(=O)N(C)C1CCN(Cc2ncc(C)c(OC)c2C)CC1 | -5.54 | 18.2 | -1.36 | -0.124 | 2.25 | 2.13 | 18.9 | 16.3 | 5.83 | 19.5 | -7.08
9 | Cc1nc(COc2cccc(C#N)c2)no1 | -1.52 | 21.1 | -5.19 | 8.22 | 5.13 | -0.36 | 8.21 | -0.09 | 10.3 | 25.9 | -8.11
10 | c1cnn(CC2CCCCN2c2ncnc3sccc23)c1 (stereo unspecified) | -7.65 | -5.33 | 0.901 | 5.7 | -2.63 | -1.56 | 6.45 | 29.1 | -0.546 | -1.24 | -3.05
11 | CN(CCCNc1cc(N2CCCC2CO)ncn1)S(C)(=O)=O (stereo unspecified) | -2.02 | 8.22 | -20.8 | 7.67 | -1.96 | 1.82 | 16.3 | 8.58 | 2.15 | 7.5 | -5.59
